What all share (assay): DAPPL (digital affinity profiling via proximity ligation, sequencing); 10 mM Tris-HCl pH 7.5, 50 mM NaCl, 1 mM DTT, 4% glycerol, room temperature, 30 min; GST-TFs on glutathione beads, 16-mer random dsDNA library, 0.1% formaldehyde crosslink after washing; high values mean tight binding
Conditions in all cases: protein: recombinant; tags: N-terminal GST; dsDNA, one strand shown

For test [1], the target named is T1, ELK1 (Homo sapiens, UniProt P19419 1-428).
T1 sequence: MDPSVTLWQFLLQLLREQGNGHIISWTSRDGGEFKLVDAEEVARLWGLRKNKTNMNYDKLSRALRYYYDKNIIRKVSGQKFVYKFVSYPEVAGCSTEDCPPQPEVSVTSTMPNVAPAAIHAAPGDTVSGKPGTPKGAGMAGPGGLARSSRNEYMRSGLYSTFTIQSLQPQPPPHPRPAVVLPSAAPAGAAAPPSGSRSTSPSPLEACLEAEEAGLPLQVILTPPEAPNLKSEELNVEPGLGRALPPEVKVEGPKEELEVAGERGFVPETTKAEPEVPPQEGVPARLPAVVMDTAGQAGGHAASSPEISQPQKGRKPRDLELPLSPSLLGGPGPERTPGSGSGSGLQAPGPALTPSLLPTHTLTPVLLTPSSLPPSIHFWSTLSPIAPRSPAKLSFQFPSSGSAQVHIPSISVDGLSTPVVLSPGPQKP
In short, it runs like this: (§1)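 GST fusions of human transcription factors were expressed in yeast and captured with glutathione beads. Once given DNA barcodes and pooled alongside a tag-only sample, they were incubated for 30 min at room temperature with 200 nmole of a random double-stranded 16-mer DNA library in Tris/NaCl/DTT/glycerol buffer, then washed, crosslinked (0.1% formaldehyde), proximity-ligated, PCR-amplified and sequenced on an Illumina NextSeq500. The binding signal of each hexamer is its read frequency for a factor divided by its frequency for the tag-only sample.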

For test [2], the target named is T2, GABPA (Homo sapiens, UniProt Q06546 1-454).
T2 sequence: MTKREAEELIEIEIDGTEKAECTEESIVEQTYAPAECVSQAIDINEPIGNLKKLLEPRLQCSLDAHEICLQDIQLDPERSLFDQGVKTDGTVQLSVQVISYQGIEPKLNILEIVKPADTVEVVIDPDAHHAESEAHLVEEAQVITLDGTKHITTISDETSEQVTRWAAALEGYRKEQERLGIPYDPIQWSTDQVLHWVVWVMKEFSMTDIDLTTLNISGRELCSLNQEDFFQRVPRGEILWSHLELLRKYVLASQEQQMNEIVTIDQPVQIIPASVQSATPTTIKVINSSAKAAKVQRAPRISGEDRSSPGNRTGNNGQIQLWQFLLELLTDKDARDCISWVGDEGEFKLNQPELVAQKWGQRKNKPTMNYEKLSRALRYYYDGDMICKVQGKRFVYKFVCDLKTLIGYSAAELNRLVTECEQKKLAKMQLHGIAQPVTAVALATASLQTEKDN
In short, it runs like this: as §1

The target of test [3] is T3, ERG (Homo sapiens, UniProt P11308 1-479).
T3 sequence: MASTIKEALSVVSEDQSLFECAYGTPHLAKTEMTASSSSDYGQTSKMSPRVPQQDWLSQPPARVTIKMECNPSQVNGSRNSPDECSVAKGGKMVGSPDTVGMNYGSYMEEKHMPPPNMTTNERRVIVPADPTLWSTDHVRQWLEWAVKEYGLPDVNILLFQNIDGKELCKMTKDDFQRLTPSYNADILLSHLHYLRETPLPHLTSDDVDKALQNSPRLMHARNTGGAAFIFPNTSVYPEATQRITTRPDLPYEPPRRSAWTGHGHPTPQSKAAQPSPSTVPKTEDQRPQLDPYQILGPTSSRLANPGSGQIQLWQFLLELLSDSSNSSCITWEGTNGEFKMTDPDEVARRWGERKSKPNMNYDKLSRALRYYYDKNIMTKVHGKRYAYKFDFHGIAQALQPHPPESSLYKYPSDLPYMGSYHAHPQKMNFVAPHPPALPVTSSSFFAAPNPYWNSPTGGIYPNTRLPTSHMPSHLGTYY
In short, it runs like this:
as §1

Test [4] concerns the target ELF1 (Homo sapiens, UniProt P32519 1-619). In short, it runs like this: as §1
Test [5] addresses ETV5 (Homo sapiens, UniProt P41161 1-510). In short, it runs like this:
as §1

In test [6] the target is T4, ELK4 (Homo sapiens, UniProt P28324-2 1-405).
T4 sequence: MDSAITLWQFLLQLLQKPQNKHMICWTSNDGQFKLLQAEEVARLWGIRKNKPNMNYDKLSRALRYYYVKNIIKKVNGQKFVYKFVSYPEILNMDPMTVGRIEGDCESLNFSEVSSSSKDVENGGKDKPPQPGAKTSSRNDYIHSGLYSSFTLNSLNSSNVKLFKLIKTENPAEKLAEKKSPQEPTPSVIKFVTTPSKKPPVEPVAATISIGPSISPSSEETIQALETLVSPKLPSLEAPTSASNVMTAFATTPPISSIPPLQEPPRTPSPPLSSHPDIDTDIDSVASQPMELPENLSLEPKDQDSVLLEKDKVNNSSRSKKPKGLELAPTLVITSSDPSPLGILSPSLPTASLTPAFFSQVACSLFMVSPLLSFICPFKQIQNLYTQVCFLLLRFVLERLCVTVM
In short, it runs like this: as §1

In test [7] the target is T5, ETV2 (Homo sapiens, UniProt O00321 1-342).
T5 sequence: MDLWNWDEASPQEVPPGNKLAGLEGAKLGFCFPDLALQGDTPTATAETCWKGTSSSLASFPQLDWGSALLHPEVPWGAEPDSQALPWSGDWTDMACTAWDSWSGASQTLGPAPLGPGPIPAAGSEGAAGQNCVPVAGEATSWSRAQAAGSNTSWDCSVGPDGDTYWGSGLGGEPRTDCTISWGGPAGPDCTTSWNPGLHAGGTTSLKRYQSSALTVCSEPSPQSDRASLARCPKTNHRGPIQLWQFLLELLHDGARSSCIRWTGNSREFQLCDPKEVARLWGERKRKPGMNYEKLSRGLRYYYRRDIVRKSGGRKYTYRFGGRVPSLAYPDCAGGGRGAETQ
In short, it runs like this:
as §1

For test [8], the target named is T6, ERF (Homo sapiens, UniProt P50548 1-548).
T6 sequence: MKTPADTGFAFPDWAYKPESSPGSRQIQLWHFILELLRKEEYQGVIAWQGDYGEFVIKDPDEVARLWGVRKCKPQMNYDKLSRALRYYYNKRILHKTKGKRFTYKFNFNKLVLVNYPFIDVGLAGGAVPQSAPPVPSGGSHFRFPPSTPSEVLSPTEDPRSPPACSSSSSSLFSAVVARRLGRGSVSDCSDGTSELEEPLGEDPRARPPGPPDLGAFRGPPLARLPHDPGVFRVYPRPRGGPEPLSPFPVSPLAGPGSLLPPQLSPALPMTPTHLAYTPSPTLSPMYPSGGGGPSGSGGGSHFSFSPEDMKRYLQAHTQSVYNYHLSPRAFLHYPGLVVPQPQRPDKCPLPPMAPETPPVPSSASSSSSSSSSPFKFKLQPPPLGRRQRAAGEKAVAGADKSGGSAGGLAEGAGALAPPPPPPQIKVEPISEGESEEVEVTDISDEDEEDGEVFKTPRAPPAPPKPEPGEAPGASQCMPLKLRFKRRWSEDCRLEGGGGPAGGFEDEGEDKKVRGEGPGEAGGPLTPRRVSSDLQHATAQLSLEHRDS
In short, it runs like this:
as §1

In test [9] the target is T7, ETV3L (Homo sapiens, UniProt Q6ZN32 1-361).
T7 sequence: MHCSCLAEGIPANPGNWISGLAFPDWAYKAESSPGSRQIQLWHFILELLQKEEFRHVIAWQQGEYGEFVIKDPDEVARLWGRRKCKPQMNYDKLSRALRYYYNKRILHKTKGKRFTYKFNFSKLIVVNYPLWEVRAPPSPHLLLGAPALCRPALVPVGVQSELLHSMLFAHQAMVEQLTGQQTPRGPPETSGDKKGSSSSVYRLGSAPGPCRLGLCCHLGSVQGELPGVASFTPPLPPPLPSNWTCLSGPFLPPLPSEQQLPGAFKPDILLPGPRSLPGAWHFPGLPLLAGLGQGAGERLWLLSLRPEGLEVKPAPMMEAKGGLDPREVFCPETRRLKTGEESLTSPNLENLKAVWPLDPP
In short, it runs like this:
as §1

Test [10] deals with T8, ETV7 (Homo sapiens, UniProt Q9Y603 1-341).
T8 sequence: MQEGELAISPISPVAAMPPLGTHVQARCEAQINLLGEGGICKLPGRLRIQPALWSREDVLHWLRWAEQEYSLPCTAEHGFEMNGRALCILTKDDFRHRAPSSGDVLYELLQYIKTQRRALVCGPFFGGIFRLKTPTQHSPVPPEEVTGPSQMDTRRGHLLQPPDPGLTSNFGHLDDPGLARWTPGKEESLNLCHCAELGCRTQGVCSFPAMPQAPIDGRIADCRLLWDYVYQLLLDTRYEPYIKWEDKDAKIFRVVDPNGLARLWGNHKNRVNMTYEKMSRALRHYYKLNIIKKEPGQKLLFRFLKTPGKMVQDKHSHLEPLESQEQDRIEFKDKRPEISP
In short, it runs like this:
as §1

In test [11] the target is T9, ETV3 (Homo sapiens, UniProt P41162-2 1-143).
T9 sequence: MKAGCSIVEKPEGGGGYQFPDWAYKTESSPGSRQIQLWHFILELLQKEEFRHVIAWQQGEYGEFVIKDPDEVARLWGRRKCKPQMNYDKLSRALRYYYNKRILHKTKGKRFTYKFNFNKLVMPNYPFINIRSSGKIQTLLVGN
In short, it runs like this: as §1

The target of test [12] is ETV6 (Homo sapiens, UniProt P41212 1-452). In short, it runs like this: as §1
ETV6, sequence (P41212 whole entry): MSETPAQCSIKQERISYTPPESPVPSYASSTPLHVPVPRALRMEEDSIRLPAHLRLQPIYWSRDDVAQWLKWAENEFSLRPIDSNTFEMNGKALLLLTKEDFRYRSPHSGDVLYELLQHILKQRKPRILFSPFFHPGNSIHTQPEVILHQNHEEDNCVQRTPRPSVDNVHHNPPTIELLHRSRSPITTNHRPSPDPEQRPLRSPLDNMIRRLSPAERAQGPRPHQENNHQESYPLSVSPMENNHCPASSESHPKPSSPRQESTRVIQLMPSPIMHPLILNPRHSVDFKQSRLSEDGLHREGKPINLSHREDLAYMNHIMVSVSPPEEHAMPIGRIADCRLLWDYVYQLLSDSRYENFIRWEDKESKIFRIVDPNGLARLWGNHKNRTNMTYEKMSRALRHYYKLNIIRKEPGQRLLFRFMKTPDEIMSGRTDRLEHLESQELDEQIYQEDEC

ETV5, sequence (P41161 whole entry): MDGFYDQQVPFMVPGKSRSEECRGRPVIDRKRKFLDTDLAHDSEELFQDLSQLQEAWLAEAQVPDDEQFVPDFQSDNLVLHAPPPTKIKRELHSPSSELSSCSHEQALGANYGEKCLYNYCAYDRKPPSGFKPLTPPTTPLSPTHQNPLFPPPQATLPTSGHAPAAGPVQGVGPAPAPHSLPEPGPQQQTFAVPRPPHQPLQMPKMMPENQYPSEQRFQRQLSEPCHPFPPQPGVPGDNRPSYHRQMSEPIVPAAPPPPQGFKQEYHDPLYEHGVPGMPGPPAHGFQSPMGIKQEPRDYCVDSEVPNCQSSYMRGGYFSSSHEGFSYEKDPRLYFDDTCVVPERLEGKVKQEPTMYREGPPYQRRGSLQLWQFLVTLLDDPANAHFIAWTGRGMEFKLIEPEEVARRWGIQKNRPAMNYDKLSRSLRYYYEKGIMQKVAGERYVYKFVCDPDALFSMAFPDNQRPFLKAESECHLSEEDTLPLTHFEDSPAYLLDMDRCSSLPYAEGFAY
ELF1, sequence (P32519 whole entry): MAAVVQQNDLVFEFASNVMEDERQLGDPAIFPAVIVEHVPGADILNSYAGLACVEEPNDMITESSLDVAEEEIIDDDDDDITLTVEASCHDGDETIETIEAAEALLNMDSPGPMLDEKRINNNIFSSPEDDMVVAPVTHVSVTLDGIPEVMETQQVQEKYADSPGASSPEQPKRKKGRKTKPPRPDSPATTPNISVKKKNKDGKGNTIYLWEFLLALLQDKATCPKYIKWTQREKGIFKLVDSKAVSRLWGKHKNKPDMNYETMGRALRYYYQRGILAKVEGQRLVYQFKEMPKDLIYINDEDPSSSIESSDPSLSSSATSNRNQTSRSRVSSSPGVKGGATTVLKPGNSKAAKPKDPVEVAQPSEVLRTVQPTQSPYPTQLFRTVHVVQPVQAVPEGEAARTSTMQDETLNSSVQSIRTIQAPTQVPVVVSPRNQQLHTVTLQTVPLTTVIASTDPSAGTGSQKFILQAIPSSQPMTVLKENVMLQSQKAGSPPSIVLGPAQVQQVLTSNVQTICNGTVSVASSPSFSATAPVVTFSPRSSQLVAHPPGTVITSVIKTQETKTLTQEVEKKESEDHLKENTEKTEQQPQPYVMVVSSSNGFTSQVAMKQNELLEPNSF

Take CGTTGT: the binding signal in test [1] is 1.09 fold enrichment (6-mer frequency, TF over GST control); in test [2], 1 fold enrichment (6-mer frequency, TF over GST control); in test [3] it was 1.02 fold enrichment (6-mer frequency, TF over GST control); in test [4], 1.04 fold enrichment (6-mer frequency, TF over GST control); in test [5] it was 1.01 fold enrichment (6-mer frequency, TF over GST control); in test [6], 1.14 fold enrichment (6-mer frequency, TF over GST control). The binding signal is 1.13 fold enrichment (6-mer frequency, TF over GST control) in test [7]; 1.03 fold enrichment (6-mer frequency, TF over GST control) in test [8]; 1.18 fold enrichment (6-mer frequency, TF over GST control) in test [9]; 1.1 fold enrichment (6-mer frequency, TF over GST control) in [10]; 1.07 fold enrichment (6-mer frequency, TF over GST control) in [11]; 1 fold enrichment (6-mer frequency, TF over GST control) in test [12].
